Article PMC5700166
Numbering of substitutions follows the chain as printed.

Legend:
Experiment in all cases: protein-binding microarray (PBM); PBM: ~300 nM protein, 6 mM HEPES pH 7.8, 80 mM KCl, 0.5 mM EDTA, 0.5 mM EGTA, 6% glycerol, 35 ng/ul poly-dIdC, 1% milk, 1 h, room temperature; Ap Aiptasia and Nv Nematostella (sea anemones) / Co Capsaspora / Aq Amphimedon (sponge) / Dm Drosophila / Hu human; RHD is the Rel homology domain; high values mean tight binding
Settings in all cases: dsDNA, one strand shown
[1] = target: T1, GST-Ap-NF-kB RHD (Exaiptasia pallida (Aiptasia), UniProt A0A913YAJ5 2-422)
T1 sequence: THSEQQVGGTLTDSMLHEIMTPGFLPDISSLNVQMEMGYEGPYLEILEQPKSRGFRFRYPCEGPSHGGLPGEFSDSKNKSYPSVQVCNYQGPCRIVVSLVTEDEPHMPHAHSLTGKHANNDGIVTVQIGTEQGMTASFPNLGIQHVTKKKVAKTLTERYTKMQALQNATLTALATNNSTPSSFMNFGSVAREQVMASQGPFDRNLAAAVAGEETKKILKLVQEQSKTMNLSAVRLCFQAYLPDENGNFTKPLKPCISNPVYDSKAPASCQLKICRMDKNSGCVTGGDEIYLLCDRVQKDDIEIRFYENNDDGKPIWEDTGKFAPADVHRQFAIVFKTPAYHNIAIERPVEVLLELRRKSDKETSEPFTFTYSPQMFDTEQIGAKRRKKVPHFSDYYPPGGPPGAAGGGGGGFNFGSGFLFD

[2] = target: T2, GST-Nv-NF-kB (Cys allele) (Nematostella vectensis, UniProt E5G601 2-411)
T2 sequence: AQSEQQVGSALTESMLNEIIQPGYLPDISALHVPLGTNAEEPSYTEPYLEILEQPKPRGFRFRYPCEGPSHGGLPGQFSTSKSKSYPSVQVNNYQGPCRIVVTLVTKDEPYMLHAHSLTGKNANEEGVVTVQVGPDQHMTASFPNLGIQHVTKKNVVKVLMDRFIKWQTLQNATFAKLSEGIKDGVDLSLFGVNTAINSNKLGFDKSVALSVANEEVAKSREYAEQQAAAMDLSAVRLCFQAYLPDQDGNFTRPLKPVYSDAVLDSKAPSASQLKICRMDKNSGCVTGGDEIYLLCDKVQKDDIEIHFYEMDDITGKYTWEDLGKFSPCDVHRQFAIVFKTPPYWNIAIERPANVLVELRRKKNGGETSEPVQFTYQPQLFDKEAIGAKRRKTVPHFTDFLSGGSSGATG

[3] = target: T3, GST-Nv-NF-kB (Ser allele) (Nematostella vectensis, UniProt A7UNT2 2-411)
T3 sequence: T2 sequence with Q21R, C66S, S207N, E215Q, V217A, E225K, A268E, D399E

[4] = target: T4, GST-Co-NF-kB (Capsaspora owczarzaki, UniProt F1ARL5 200-546)
T4 sequence: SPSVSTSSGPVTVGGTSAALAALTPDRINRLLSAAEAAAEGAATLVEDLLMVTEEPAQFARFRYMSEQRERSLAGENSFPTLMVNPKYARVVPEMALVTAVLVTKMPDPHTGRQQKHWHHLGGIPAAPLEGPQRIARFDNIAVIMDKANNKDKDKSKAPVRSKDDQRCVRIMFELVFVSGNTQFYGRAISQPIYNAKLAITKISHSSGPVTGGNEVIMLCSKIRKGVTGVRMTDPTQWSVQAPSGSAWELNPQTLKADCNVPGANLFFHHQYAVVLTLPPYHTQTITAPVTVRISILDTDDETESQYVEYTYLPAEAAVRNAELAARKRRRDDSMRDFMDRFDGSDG

[5] = target: T5, GST-Dm-Relish (Drosophila melanogaster, UniProt Q94527 99-473)
T5 sequence: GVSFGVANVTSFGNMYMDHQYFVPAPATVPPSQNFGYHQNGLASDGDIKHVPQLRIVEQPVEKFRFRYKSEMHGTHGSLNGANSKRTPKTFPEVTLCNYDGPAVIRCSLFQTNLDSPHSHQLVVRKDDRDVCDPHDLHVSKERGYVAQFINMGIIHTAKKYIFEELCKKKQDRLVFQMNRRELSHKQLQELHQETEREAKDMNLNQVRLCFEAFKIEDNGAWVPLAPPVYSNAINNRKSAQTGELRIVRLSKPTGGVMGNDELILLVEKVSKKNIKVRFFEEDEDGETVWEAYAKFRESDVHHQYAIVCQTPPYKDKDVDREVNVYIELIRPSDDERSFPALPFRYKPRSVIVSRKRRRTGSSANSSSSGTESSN

[6] = target: T6, GST-Aq-NF-kB (Amphimedon queenslandica, UniProt A9Y5G7 2-389)
T6 sequence: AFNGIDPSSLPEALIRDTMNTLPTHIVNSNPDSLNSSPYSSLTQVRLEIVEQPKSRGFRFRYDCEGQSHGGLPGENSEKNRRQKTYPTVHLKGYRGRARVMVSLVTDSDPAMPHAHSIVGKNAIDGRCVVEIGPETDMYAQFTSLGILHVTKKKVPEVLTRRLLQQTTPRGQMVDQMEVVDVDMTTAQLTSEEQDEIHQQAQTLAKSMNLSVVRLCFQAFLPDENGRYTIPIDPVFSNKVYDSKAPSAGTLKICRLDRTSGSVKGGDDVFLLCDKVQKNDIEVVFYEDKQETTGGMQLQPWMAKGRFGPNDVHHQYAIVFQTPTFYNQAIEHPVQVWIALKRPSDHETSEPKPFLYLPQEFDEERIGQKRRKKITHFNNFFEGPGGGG

[7] = target: GST-Hu-p50 (Homo sapiens, UniProt P19838 7-356)
GST-Hu-p50, sequence (P19838 7-356): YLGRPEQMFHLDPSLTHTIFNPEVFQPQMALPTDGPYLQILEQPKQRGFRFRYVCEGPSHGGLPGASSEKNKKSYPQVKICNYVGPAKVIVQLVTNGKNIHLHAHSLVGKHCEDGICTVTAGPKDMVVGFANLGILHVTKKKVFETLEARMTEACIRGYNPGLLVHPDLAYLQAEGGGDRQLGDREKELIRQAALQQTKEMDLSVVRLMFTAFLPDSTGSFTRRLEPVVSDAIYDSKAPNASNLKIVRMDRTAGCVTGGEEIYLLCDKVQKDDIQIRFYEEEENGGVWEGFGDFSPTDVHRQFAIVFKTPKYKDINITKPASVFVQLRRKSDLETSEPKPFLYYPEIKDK

Row | Sequence | binding signal [1] | binding signal [2] | binding signal [3] | binding signal [4] | binding signal [5] | binding signal [6] | binding signal [7]
1 | CCGATTAACATCAATTCCCCAGGTGATGTTAATCGGGTCTTGATTCGCTTGACGCTGCTG | 5.33 z-score | 5.44 z-score | 6.65 z-score | 6.18 z-score | 2.37 z-score | 3.8 z-score | 4.94 z-score
2 | CCGATTAACATCAAAAGAACCCCTGATGTTAATCGGGTCTTGATTCGCTTGACGCTGCTG | 4.18 z-score | 3.46 z-score | 3.14 z-score | 2.76 z-score | 5.45 z-score | 4.8 z-score | 4.47 z-score
3 | CCGATTAACATCAGGGGGGAAAATGATGTTAATCGGGTCTTGATTCGCTTGACGCTGCTG | 7.23 z-score | 6.13 z-score | 8.77 z-score | 11.5 z-score | 4.99 z-score | 6.28 z-score | 7.08 z-score
4 | CCGATTAACATCACGGGGGGTACTGATGTTAATCGGGTCTTGATTCGCTTGACGCTGCTG | 5.05 z-score | 3.22 z-score | 3.15 z-score | 4.54 z-score | 3.63 z-score | 3.58 z-score | 3.25 z-score
5 | CCGATTAACATCAAGGGTTTCCCTGATGTTAATCGGGTCTTGATTCGCTTGACGCTGCTG | 4.12 z-score | 4.79 z-score | 4.07 z-score | 3.82 z-score | 7.83 z-score | 5.56 z-score | 3.28 z-score
6 | CCGATTAACATCAGGGGACTCACTGATGTTAATCGGGTCTTGATTCGCTTGACGCTGCTG | 5.12 z-score | 4.13 z-score | 4.07 z-score | 3.05 z-score | 8.85 z-score | 4.46 z-score | 4.32 z-score
7 | CCGATTAACATCAACAATTCCCCTGATGTTAATCGGGTCTTGATTCGCTTGACGCTGCTG | 7.89 z-score | 8.85 z-score | 10.8 z-score | 7.14 z-score | 5.11 z-score | 5.93 z-score | 6.81 z-score
8 | CCGATTAACATCAGAAACTCCCCTGATGTTAATCGGGTCTTGATTCGCTTGACGCTGCTG | 8.69 z-score | 7.68 z-score | 7.84 z-score | 5.37 z-score | 7.08 z-score | 7.47 z-score | 6.42 z-score
9 | CCGATTAACATCAAGGGGAAATCTGATGTTAATCGGGTCTTGATTCGCTTGACGCTGCTG | 8.38 z-score | 9.53 z-score | 12.2 z-score | 7.59 z-score | 6.04 z-score | 6.89 z-score | 7.08 z-score
10 | CCGATTAACATCAGCAATTCCCCTGATGTTAATCGGGTCTTGATTCGCTTGACGCTGCTG | 7.03 z-score | 7.8 z-score | 9.25 z-score | 5.7 z-score | 3.8 z-score | 5.36 z-score | 6.4 z-score
11 | CCGATTAACATCAAGATTCCCCTTGATGTTAATCGGGTCTTGATTCGCTTGACGCTGCTG | 7.59 z-score | 10 z-score | 10.8 z-score | 5.46 z-score | 6.62 z-score | 6.39 z-score | 7.18 z-score
12 | CCGATTAACATCAAATTCCCCCGTGATGTTAATCGGGTCTTGATTCGCTTGACGCTGCTG | 9.52 z-score | 8.91 z-score | 9.58 z-score | 11 z-score | 8.23 z-score | 7.32 z-score | 7.06 z-score
13 | CCGATTAACATCAGATTTTCCCATGATGTTAATCGGGTCTTGATTCGCTTGACGCTGCTG | 3.85 z-score | 5.14 z-score | 6.26 z-score | 5 z-score | 1.26 z-score | 4.25 z-score | 3.82 z-score
14 | CCGATTAACATCAAGGGGATTCCTGATGTTAATCGGGTCTTGATTCGCTTGACGCTGCTG | 10.4 z-score | 10.4 z-score | 9.96 z-score | 2.68 z-score | 9.9 z-score | 7.84 z-score | 7.29 z-score
15 | CCGATTAACATCAAAGCCCCCCCTGATGTTAATCGGGTCTTGATTCGCTTGACGCTGCTG | 5.97 z-score | 4.23 z-score | 4.62 z-score | 4.66 z-score | 6.01 z-score | 5.12 z-score | 4.63 z-score
16 | CCGATTAACATCAAAAATACCCCTGATGTTAATCGGGTCTTGATTCGCTTGACGCTGCTG | 7.44 z-score | 8.45 z-score | 7.96 z-score | 6.5 z-score | 7.71 z-score | 7.5 z-score | 6.44 z-score
17 | CCGATTAACATCACCCGGGAAACTGATGTTAATCGGGTCTTGATTCGCTTGACGCTGCTG | 2.48 z-score | 2.39 z-score | 3.08 z-score | 4.78 z-score | 1.11 z-score | 2.32 z-score | 1.81 z-score
18 | CCGATTAACATCAGGTATCCCCATGATGTTAATCGGGTCTTGATTCGCTTGACGCTGCTG | 5.17 z-score | 3.31 z-score | 4.07 z-score | 3.11 z-score | 5 z-score | 3 z-score | 3 z-score
19 | CCGATTAACATCAAAAATCCACCTGATGTTAATCGGGTCTTGATTCGCTTGACGCTGCTG | 2.25 z-score | 2.65 z-score | 3.34 z-score | 1.26 z-score | 4.27 z-score | 3.29 z-score | 4.62 z-score
20 | CCGATTAACATCAATTTTTCCCCTGATGTTAATCGGGTCTTGATTCGCTTGACGCTGCTG | 7 z-score | 8.62 z-score | 11.5 z-score | 11.2 z-score | 5.15 z-score | 5.96 z-score | 6.59 z-score
21 | CCGATTAACATCAGAACTCCCCCTGATGTTAATCGGGTCTTGATTCGCTTGACGCTGCTG | 7.91 z-score | 6.48 z-score | 7.12 z-score | 6.15 z-score | 5.58 z-score | 6.48 z-score | 7.11 z-score
22 | CCGATTAACATCAAGAAGTTCCCTGATGTTAATCGGGTCTTGATTCGCTTGACGCTGCTG | 3.54 z-score | 3.73 z-score | 2.6 z-score | 2.42 z-score | 3.58 z-score | 4.79 z-score | 3.17 z-score
23 | CCGATTAACATCACGGGTTTTCCTGATGTTAATCGGGTCTTGATTCGCTTGACGCTGCTG | 2.91 z-score | 2.73 z-score | 1.9 z-score | 1.18 z-score | 4.43 z-score | 4.99 z-score | 2.29 z-score
24 | CCGATTAACATCAAAAATACCCTTGATGTTAATCGGGTCTTGATTCGCTTGACGCTGCTG | 5.7 z-score | 9.05 z-score | 7.74 z-score | 1.68 z-score | 7.04 z-score | 7.5 z-score | 6.41 z-score
